In experiment [1] the target is Sphingosine kinase 1 (Homo sapiens) (UniProt Q9NYA1). The settings on record: at 1 µM.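 Note: mean SPHK1 inhibition value reported from the GSK PKIS kinase panel screen.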
The target in experiment [2] is T1, Sphingosine kinase 2 (Homo sapiens) (UniProt Q9NRA0).
T1 sequence (whole entry): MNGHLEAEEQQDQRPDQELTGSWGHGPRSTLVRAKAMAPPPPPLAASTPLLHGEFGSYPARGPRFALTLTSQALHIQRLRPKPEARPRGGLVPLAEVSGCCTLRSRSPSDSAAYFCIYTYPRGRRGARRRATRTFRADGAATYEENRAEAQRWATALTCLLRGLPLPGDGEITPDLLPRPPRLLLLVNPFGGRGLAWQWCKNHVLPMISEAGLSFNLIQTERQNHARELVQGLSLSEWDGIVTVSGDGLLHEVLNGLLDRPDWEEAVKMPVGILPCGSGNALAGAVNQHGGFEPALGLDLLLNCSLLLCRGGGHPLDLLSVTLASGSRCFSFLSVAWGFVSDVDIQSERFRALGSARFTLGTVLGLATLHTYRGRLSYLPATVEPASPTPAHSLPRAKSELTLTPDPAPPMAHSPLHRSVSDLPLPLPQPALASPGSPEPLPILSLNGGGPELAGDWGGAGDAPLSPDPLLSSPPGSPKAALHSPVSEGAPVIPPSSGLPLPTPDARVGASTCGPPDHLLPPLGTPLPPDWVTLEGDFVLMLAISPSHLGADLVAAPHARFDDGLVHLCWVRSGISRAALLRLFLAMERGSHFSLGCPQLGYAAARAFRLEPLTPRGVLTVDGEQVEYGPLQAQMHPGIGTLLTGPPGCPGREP
The following applies: at 0.1 µM.

Experiment [3] has as its target T1, Sphingosine kinase 2 (Homo sapiens). The following applies: at 1 µM.
Experiment [4] deals with Casein kinase II subunit alpha (Homo sapiens) (UniProt P68400). The following applies: at 0.1 µM.
Chain of Casein kinase II subunit alpha (Homo sapiens) (P68400 whole entry, looked up): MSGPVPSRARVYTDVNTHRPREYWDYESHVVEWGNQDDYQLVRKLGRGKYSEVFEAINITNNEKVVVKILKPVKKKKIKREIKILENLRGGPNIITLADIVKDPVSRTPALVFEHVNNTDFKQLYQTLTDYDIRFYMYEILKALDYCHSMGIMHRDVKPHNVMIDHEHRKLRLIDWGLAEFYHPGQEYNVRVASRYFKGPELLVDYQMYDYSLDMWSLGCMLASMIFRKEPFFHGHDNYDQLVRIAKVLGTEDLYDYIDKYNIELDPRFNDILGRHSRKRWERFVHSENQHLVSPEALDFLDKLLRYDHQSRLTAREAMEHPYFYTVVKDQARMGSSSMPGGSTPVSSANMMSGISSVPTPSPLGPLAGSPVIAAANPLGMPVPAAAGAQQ
For experiment [5] the target is unchanged. The following applies: at 1 µM.
In experiment [6] the target is T2, Inhibitor of nuclear factor kappa-B kinase subunit alpha (Homo sapiens) (UniProt O15111).
T2 sequence (whole entry): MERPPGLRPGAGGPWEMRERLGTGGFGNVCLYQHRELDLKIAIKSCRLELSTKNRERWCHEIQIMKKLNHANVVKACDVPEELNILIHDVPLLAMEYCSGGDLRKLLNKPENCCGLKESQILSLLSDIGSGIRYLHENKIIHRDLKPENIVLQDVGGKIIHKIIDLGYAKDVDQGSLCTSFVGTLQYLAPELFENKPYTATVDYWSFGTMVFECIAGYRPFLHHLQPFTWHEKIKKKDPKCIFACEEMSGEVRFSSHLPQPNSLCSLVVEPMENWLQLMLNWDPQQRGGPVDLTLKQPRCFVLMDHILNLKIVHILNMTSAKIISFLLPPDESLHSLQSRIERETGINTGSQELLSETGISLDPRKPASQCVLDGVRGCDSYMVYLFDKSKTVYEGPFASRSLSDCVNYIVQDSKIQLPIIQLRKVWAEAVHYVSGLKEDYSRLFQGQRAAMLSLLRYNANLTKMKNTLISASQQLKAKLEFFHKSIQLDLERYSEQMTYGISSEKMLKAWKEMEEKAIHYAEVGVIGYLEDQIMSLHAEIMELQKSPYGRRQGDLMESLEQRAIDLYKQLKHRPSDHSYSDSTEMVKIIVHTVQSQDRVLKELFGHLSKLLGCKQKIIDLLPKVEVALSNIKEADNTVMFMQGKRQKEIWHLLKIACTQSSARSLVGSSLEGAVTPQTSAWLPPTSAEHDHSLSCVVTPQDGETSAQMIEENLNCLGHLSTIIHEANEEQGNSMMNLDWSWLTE
The settings on record: at 0.1 µM.

Experiment [7] deals with T2, Inhibitor of nuclear factor kappa-B kinase subunit alpha (Homo sapiens). The following applies: at 1 µM.
The target of experiment [8] is T3, Inhibitor of nuclear factor kappa-B kinase subunit beta (Homo sapiens) (UniProt O14920).
T3 sequence (whole entry): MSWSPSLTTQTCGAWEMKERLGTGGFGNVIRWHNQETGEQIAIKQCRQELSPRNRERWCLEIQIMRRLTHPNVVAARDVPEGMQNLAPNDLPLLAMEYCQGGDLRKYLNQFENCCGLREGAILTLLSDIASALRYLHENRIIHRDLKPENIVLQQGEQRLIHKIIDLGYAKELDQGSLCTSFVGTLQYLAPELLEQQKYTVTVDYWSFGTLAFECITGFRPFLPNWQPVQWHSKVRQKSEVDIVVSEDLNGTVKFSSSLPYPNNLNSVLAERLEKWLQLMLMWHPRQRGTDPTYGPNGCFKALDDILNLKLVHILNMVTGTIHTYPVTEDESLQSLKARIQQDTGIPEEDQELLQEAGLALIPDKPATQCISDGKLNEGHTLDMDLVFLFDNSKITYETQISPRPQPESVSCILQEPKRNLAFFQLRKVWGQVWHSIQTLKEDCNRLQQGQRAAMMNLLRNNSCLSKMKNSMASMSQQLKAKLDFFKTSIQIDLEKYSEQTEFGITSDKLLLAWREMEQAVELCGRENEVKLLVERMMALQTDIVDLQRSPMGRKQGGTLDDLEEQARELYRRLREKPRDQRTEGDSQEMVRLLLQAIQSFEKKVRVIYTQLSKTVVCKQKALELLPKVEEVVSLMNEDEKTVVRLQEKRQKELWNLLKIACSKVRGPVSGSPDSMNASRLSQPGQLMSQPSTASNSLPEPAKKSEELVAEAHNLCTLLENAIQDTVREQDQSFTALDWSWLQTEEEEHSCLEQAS
The settings on record: at 0.1 µM.

Experiment [9] has as its target T3, Inhibitor of nuclear factor kappa-B kinase subunit beta (Homo sapiens). The settings on record: at 1 µM.
Experiment [10] concerns the target T4, Inhibitor of nuclear factor kappa-B kinase subunit epsilon (Homo sapiens) (UniProt Q14164).
T4 sequence (whole entry): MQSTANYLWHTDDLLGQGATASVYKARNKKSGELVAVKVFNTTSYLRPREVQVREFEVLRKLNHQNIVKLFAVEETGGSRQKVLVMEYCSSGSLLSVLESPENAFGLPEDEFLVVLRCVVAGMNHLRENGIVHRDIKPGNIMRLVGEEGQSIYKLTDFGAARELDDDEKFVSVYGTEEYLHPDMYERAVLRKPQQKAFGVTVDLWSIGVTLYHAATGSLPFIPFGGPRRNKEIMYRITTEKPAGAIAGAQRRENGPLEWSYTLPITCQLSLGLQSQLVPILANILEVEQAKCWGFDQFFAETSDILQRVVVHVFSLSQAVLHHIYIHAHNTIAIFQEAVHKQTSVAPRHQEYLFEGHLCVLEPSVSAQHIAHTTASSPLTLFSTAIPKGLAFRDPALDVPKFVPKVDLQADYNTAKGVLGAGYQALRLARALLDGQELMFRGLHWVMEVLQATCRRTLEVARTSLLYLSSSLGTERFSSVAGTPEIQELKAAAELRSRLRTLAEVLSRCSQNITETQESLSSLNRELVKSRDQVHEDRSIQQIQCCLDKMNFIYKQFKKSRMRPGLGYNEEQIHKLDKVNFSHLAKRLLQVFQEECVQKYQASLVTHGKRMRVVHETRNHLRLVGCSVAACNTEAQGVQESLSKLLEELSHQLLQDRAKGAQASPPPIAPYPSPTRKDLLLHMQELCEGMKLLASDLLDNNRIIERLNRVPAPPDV
The following applies: at 0.1 µM.

In experiment [11] the target is T4, Inhibitor of nuclear factor kappa-B kinase subunit epsilon (Homo sapiens). The following applies: at 1 µM.
The target in experiment [12] is T5, Serine/threonine-protein kinase Nek1 (Homo sapiens) (UniProt Q96PY6).
T5 sequence (whole entry): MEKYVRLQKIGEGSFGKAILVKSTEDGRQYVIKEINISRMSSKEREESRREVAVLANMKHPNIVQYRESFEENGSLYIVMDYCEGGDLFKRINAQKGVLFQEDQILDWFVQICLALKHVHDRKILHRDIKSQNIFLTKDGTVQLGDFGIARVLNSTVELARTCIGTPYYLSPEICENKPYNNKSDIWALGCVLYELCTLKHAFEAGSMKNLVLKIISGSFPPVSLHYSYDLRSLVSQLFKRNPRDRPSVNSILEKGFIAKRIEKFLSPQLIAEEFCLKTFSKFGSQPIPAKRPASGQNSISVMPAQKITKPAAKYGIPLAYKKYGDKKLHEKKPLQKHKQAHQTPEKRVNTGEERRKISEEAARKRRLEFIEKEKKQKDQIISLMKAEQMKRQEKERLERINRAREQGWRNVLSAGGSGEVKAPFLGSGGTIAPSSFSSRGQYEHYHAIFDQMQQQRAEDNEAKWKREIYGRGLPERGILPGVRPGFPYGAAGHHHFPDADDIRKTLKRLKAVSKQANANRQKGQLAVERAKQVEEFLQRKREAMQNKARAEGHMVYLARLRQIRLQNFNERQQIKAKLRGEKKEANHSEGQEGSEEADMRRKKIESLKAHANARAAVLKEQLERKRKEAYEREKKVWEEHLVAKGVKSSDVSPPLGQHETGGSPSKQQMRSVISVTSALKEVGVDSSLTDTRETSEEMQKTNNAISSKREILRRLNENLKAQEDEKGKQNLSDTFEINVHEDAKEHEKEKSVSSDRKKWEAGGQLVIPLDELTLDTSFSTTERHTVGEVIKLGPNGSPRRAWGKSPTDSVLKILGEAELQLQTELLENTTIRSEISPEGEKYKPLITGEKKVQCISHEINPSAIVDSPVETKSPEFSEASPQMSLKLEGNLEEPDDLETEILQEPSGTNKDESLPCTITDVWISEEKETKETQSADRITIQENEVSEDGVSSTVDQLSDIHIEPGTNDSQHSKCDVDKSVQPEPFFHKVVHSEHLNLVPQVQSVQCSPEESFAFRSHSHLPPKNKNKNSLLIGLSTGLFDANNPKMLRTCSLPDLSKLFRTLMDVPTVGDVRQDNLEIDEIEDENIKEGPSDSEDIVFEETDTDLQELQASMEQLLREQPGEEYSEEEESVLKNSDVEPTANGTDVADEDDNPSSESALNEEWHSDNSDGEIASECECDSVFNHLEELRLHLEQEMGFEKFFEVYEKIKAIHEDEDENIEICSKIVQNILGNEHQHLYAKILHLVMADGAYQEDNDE
The settings on record: at 0.1 µM.

The target in experiment [13] is T5, Serine/threonine-protein kinase Nek1 (Homo sapiens). The settings on record: at 1 µM.
The target in experiment [14] is T6, Serine/threonine-protein kinase Nek2 (Homo sapiens) (UniProt P51955).
T6 sequence (whole entry): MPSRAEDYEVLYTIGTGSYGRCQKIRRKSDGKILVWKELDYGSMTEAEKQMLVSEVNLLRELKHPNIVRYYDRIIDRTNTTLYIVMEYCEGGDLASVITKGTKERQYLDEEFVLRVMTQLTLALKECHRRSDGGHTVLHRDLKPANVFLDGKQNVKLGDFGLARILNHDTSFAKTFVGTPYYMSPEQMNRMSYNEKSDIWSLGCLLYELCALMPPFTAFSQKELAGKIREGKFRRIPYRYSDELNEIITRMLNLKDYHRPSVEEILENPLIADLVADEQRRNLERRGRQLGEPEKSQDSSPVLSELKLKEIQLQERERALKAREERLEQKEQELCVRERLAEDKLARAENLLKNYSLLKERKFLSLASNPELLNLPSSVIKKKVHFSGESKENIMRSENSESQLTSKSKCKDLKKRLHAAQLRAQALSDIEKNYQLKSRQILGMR
The following applies: at 0.1 µM.

Experiment [15] addresses T6, Serine/threonine-protein kinase Nek2 (Homo sapiens). The following applies: at 1 µM.
Experiment [16] addresses Serine/threonine-protein kinase Nek6 (Homo sapiens) (UniProt Q9HC98). The settings on record: at 0.1 µM.
For experiment [17] the target is unchanged. The following applies: at 1 µM.
Experiment [18] deals with Serine/threonine-protein kinase Nek7 (Homo sapiens) (UniProt Q8TDX7). The settings on record: at 0.1 µM.
Chain of Serine/threonine-protein kinase Nek7 (Homo sapiens) (Q8TDX7 whole entry, looked up): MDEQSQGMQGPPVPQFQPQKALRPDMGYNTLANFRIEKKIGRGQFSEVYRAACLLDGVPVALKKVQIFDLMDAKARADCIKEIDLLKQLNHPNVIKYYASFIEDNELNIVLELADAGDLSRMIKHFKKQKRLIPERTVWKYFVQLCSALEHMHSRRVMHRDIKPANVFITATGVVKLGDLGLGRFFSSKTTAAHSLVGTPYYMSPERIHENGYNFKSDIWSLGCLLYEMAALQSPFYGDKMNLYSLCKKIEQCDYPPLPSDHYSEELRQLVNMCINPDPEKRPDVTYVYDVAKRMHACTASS
Experiment [19] shares this target. The settings on record: at 1 µM.
Experiment [20] concerns the target T7, Serine/threonine-protein kinase Nek9 (Homo sapiens) (UniProt Q8TD19).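 Note: reported value is the mean percent inhibition of NEK9.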
T7 sequence (whole entry): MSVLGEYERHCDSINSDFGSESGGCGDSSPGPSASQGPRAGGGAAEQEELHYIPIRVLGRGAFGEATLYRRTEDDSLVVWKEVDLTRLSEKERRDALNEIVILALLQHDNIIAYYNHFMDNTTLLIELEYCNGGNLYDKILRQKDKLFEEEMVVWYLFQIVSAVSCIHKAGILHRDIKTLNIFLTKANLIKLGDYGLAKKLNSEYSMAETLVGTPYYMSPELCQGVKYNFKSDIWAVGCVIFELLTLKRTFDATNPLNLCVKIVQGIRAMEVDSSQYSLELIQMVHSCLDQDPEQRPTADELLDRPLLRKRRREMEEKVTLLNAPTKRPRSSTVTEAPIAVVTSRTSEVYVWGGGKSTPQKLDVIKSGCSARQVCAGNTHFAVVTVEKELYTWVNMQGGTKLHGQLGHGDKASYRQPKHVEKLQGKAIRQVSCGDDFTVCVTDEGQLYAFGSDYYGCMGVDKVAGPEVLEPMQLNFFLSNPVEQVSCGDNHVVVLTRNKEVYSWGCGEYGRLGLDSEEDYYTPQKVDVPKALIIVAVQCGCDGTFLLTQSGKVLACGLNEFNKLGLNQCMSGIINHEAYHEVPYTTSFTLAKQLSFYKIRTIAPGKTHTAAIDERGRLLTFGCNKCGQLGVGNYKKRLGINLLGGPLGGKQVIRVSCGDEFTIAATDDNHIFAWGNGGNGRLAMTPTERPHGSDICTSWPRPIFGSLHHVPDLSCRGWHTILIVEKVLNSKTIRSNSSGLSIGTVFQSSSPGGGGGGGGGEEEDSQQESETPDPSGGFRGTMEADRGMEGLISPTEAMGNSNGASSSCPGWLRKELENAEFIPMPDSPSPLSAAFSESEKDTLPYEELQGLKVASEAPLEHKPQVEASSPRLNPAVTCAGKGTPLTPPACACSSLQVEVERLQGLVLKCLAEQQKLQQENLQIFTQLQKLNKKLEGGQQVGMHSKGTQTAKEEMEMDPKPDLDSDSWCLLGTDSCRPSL
The following applies: at 0.1 µM.

Molecules are shown by their SMILES.

Chain of Serine/threonine-protein kinase Nek6 (Homo sapiens) (Q9HC98 whole entry): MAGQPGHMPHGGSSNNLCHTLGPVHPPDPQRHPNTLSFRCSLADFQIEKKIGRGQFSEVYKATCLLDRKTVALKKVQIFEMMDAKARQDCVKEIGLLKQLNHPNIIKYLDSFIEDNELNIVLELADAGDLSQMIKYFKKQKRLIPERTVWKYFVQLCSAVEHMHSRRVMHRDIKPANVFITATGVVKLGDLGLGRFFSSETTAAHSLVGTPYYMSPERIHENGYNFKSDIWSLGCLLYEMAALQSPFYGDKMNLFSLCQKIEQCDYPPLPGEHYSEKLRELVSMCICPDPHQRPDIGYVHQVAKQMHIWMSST
Chain of Sphingosine kinase 1 (Homo sapiens) (Q9NYA1 whole entry): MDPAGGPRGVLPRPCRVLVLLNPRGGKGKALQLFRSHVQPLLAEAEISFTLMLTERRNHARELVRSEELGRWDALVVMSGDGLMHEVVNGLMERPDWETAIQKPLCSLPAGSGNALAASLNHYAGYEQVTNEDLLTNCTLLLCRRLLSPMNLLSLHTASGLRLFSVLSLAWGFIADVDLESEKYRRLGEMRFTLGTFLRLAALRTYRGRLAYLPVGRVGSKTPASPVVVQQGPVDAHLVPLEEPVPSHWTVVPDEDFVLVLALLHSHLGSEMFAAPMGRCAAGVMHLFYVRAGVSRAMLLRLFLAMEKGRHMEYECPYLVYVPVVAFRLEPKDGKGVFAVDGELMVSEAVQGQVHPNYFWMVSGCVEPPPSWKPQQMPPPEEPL

For the molecule `CCN(CC)Cc1ccc(Nc2nccc(-c3cnn4ncccc34)n2)cc1`, the inhibition in experiment [1] worked out at 7.74%; in experiment [2] it was 4.29%; in [3] it was 2.72%; in experiment [4], 10.9%; in [5], 31.1%; in [6], 3.66%. Further, the inhibition came out at 34.9% in experiment [7]; 7.57% in experiment [8]; 17.5% in [9]; 8.95% in experiment [10]; 17.8% in experiment [11]; 2.8% in [12]. Moreover, the inhibition is 4.48% in [13]; 4.07% in [14]; 3.41% in experiment [15]; 1.02% in experiment [16]; -0.16% in experiment [17]; 3.37% in experiment [18]. Moreover, the inhibition in experiment [19] came out at 9.4%; in experiment [20], 6.44%.

For orientation: inhibition means the change of the read-out against control, counted positive when it falls.
